This is one part of a sample in which hits are shown more often than they occur.
Pf Dd2 growth – Plasmodium falciparum Dd2 growth inhibition; P. falciparum Dd2 growth, SYBR Green, 72 h; Potency, µM (titrated, usually from 28.9 µM), for inactives: at the top dose activity, negative = inhibition, most hits filed as inhibitors; 120,000 tested, 4.3% active; AID 1347417; active = well fitted inhibition curve with a large enough effect;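 note: plate controls were DMSO vehicle for no effect and reference drug for full effect; nearly all actives have a fitted effect of over 65% in size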
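Readout: SYBR Green fluorescence, 485 nm excitation, 535 nm emission, after ~16 h lysis at 37C. Before that, Dd2-infected red cells (2.5% hematocrit) grew 72 h with compound, 29 uM top final concentration.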
Numbers without * were called inactive; i = inactive; [ ] = another dose, or the depositor's remark. Potency is the fitted concentration of half-maximal effect.

SMILES	Pf Dd2 growth
Cc1ccc(S(=O)(=O)c2nc(-c3ccccc3)oc2N2CCN(c3ccccc3)CC2)cc1	40%
CCCn1cc(S(=O)(=O)c2cc(C)ccc2C)c(=O)c2cc(F)c(N3CCOCC3)cc21	47%
Cc1cnc(C(=O)N2C[C@@H](Oc3cccnc3)C[C@H]2C(=O)N2CCCC2)cn1	-7%
C#CCNC(=O)C[C@@H]1c2nc(NC(=O)c3ccc(F)cc3)sc2C[C@@H]2[C@](C)(CO)[C@H](O)CC[C@]21C	-13%
Cc1ccsc1C(=O)N1CC2CC(C1)[C@H]1CCCC(=O)N1C2 (some centres undefined)	-6%
CC1=C[C@@H](CN2CCOCC2)[C@H](C(C)C)C[C@H]1Cc1nnc(-c2ccccc2)o1	-1%[44.1 µM]
COc1ccc(CCN2C(=O)N(c3ccccc3)C(=O)C2CC(=O)Nc2ccccc2)cc1 (centres undefined)	i
COc1ccc2nc3n(c2c1)[C@@H](CNCc1ccc(C(=O)O)cc1)COC3	13%[44.1 µM]
COc1ccc(OC)c(NC(=O)CCn2ccn3nc4c(c3c2=O)CCCC4)c1	i
COc1ccccc1N1CCN(S(=O)(=O)c2cc3[nH]c(=O)c(=O)[nH]c3cc2C)CC1	-7%
O=C(Cc1c[nH]c2ncc(-c3ccc(Oc4ccccc4)cc3)cc12)NCc1cccnc1	8.9µM*
CCOc1cccc(C2c3c(-c4cc(C)ccc4O)n[nH]c3C(=O)N2Cc2ccco2)c1 (centres undefined)	10µM*
CC(C)c1ccccc1NC(=O)CN1C(=O)NC2(CCOCC2)C1=O	8%
C=CCCC(CN1CCCC1)Oc1cc(N2CCOCC2)ncn1 (centres undefined)	-4%
CCOc1ccc(C2CC(=O)c3c([nH]c(C(=O)OC4CCC(C)CC4)c3C)C2)cc1 (centres undefined)	-8%
O=C1NC2(Cc3ccccc31)CN(Cc1c[nH]c3ccccc13)C2	-10%
CC(C)N1CCC(CC(=O)N2CCn3nc(Cc4ccccc4)cc3C2)CC1	10µM*
CC1(c2noc(-c3ccccn3)n2)CCN(C(=O)CCC(=O)N2CC(=O)Nc3ccccc32)CC1	-17%
COc1ccccc1NC(=O)CN1C(=O)C2(SCC(=O)N2c2ccc(C)c(C)c2)c2ccccc21 (centres undefined)	10µM*
Cc1ccc2c(n1)N(C)[C@H](CO)CCN(Cc1cn(C)c3ccccc13)C2	11µM*
COc1ccc(CCNC(=O)c2cc3c(N4CCCC4)nc(C)cn3n2)cc1OC	i
Cc1cccc(C(=O)N2CCC(n3cnnc3C3CC3)CC2)c1	8%
Cc1ccc(C)c(S(=O)(=O)NCCn2c(C)cnc2C2CCC2)c1	-15%
COCC(=O)NC[C@@H]1C=C(C)[C@H](Cc2nc3ccccc3[nH]2)C[C@H]1C(C)C	i
CC(C)n1ccnc1C1CCCN(S(=O)(=O)c2ccccc2Cl)C1 (centres undefined)	i
SMILES	Pf Dd2 growth
O=C(Nc1cccc(C(F)(F)F)c1)c1cnc2c(c1)N(Cc1ccccc1)CCC2	-18%[44.1 µM]
CCC(C)NC(=O)CSc1c2c(nc3cc(Cl)ccc13)CCCC2 (centres undefined)	-9%
O=C(c1cc(F)ccc1Cl)N1CCCC1c1nncn1Cc1ccncc1 (centres undefined)	-5%
CC(C)CN1C(=O)c2cccn2CC1C(=O)N1CCN(Cc2ccc3c(c2)OCO3)CC1 (centres undefined)	-24%
COc1ccc(CC(=O)N2CCC(c3n[nH]c(=O)n3-c3ccc(C)cc3)CC2)cc1	-12%
COc1ccccc1C(=O)Nc1nc2n(n1)C(c1ccc(F)cc1)C=C(c1ccc(Cl)cc1)N2 (centres undefined)	4.5µM*
Cc1cccc(N2CCN(C(=O)c3cc4c(=O)n(C)c5ccccc5c4s3)CC2C)c1 (centres undefined)	5%
COc1ccc(CNC(=O)C[C@@H]2CCNC[C@@H]2Cc2cc(CN(C)Cc3ccccc3)on2)cc1	i
C[C@@H](NC(=O)c1cccs1)c1c(-c2ccc(F)cc2)noc1C(=O)O	-11%[44.1 µM]
CCn1ncc(-c2nc3cc(S(=O)(=O)N4CCCC4)ccc3n2C)c1C	-15%
COc1ccc(-c2noc([C@@H]3Cc4nc[nH]c4CN3Cc3cccs3)n2)cc1	i
COc1cccc(-c2cn3c(n2)N(C(=O)C2CCC2)CCC3)c1	-59%
CN1[C@@H](CCC(=O)NCc2ccco2)CNC(=O)[C@@H]2[C@H]1CCN2Cc1cccc(OC(F)(F)F)c1	i
Cc1ccc(CNC(=O)Cn2ccn3nc4c(c3c2=O)CCCCC4)cc1	-4%
Cc1ccc(-c2noc([C@@H]3CCCN3C(=O)Cc3ccccc3Cl)n2)cc1	i
CCOc1ccccc1CNc1ccc2cc(S(=O)(=O)N3CCC(C)CC3)ccc2n1	-21%
N#Cc1ccccc1S(=O)(=O)N[C@H]1CO[C@H]2[C@@H]1OC[C@@H]2n1nnnc1-c1ccc2c(c1)OCO2	-15%
OC[C@]12CCCN[C@@H]1CCN(Cc1cccc(-c3ccccn3)c1)C2	i
CC(C)C(=O)N1Cc2ccccc2CC2(CCCN(CC3CCOCC3)C2)C1 (centres undefined)	7.1µM*
Cn1ccnc1C(=O)N1CCCCCNC(=O)[C@H]2C[C@H](C(=O)N3CCc4ccccc4C3)C[C@H]21	-25%
CCOc1ccc(C(=O)N2CCC(Cc3nc(-c4ccc(OC)cc4)no3)CC2)cc1OCC	8.9µM*
Cc1cccc(C(=O)N2CCC3(CC2)OCC(C(=O)NCC(C)C)N3C(=O)c2cccc(C)c2)c1 (centres undefined)	i
COCCN1CC2CN(C(=O)CCCc3ccccc3)CC(C1)O2	11µM*
CCOc1ccccc1NC(=O)CSc1c2c(nc3ccc(Cl)cc13)CCCC2	i
CCOC(=O)c1cnc2ccc(Br)cc2c1NCCN1CCOCC1	i
SMILES	Pf Dd2 growth
O=C(c1ccc(Cl)cc1)N1CC2(CCN(CC3CCCCC3)CC2)Cc2ccccc21	5.6µM*
CC(C)NC(=O)NC[C@H]1O[C@@H]2C[C@@H](CC(=O)NCc3cnn(C)c3)O[C@@H]2[C@@H]1O	-11%[44.1 µM]
COc1ccc(C(=O)N2CCC3(CCC3OC)CC2)cn1 (centres undefined)	10%
CCN1CCN(C(=O)Cn2ncc3c4ccccc4n(Cc4c(C)cc(C)cc4C)c3c2=O)CC1	13µM*
O=C([C@H]1C[C@H](Oc2ccccc2)CN1C(=O)Cc1ccccc1F)N1CCOCC1	-19%
COCCNC(=O)c1nc(-c2ccccc2OC)c2cnccn12	-8%[44.1 µM]
O=C(Nc1ccccc1)Nc1ccc(-c2nnc3n2CCCC3)cc1	31%
O=C(NCCCN1CCN(c2ccc(F)cc2)CC1)Nc1ccccc1Cl	7.9µM*
Cc1nc2ccccc2n1CC(=O)N[C@@H]1COCC[C@@H]1OCC1CC1	-1%
CCOc1ccc(C(=O)NC2CCCN(c3cc(-c4ccc(OC)cc4)[nH]n3)C2)cc1 (centres undefined)	i
CCOC(=O)c1cnc2ccc(OCC)cc2c1Nc1cc(Cl)c(OC)cc1OC	49%
COCC(=O)NC[C@@H]1C=C(C)[C@H](CC(=O)O)C[C@H]1C(C)C	20%[44.1 µM]
CN(Cc1cccn1C)[S+](=O)([O-])c1cccs1	-5%[44.1 µM]
CC(=O)NC1(C)CN(Cc2ccc(-c3cccc(F)c3)s2)C1	-22%[44.1 µM]
CC(=O)Nc1cccc(-c2cc(C3=CCOCC3)c3cncn3c2)c1	i
